From PubChem
Shown is part of a subset that was picked to be rich in hits.
SARS PLpro yeast-1 = qHTS of Yeast-based Assay for SARS-CoV PLP | S. cerevisiae expressing SARS-CoV PLpro, growth rescue | Potency, µM (titrated, usually from 32.9 µM), for the others: at the highest dose activity, positive = growth rescue, most hits filed as activators | 330,000 compounds, 0.19% hits | AID 485353, 2010; calls by dose curve; note: potency is the fitted concentration of half-maximal effect; 0% is about no effect; nearly all actives have a fitted effect of over 55% in size
Tb PYK inh = qHTS of Trypanosoma Brucei Inhibitors; pyruvate kinase (Trypanosoma brucei), Q57TT1; TbPYK enzyme, Kinase-Glo Plus ATP luminescence, 45 min; Potency, µM (highest dose often 76.8 µM), for inactives: top-dose activity, negative = inhibition, most hits filed as inhibitors; 410,000 compounds, 0.12% hits; AID 624173, 2012; note: potency is the fitted concentration of half-maximal effect; % is set by controls: 0 for no effect and ±100 for the full control effect; nearly all actives have a fitted effect of over 50% in size
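Quantitative HTS: titrated library compounds versus trypanosomal pyruvate kinase in TEA buffer (pH 7.2) containing KCl, MgCl2, BSA and Tween-20. Reactions were initiated with ADP, 130 uM final. Kinase-Glo Plus luminescence was read after 45 min at RT.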
Shiga inhibitor = A qHTS for Small Molecule Inhibitors of Shiga Toxin. Vero cells, Shiga toxin protein synthesis inhibition reporter. inhibition, % at 38.7 µM. 290,000 compounds, 9.2% hits. AID 2315, 2010; in the data active = inhibition mostly above about 28%, no sharp cut-off; inactive = mostly below about 43%; note: 0% is about no effect
NS1 function inh = qHTS Assay for Inhibitors of Influenza NS1 Protein Function | Potency, µM (highest dose often 46.1 µM), inactives show at the top dose activity, positive = more growth | 270,000 compounds, 0.4% hits | AID 2326, 2010; calls by dose curve; note: potency is the fitted concentration of half-maximal effect; actives are rising curves; nearly all actives have a fitted effect of over 50% in size
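A cell-based growth assay was used: compounds that relieve NS1-induced slow growth of budding yeast raise OD600. Assay medium was yeast nitrogen base with ammonium sulphate and -URA supplement, pH 6.0, with 2% galactose.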
CHX counter = Cycloheximide Counterscreen for Small Molecule Inhibitors of Shiga Toxin; AID 2314, 2010; 300,000 compounds, 12% hits; cell reporter, cycloheximide protein synthesis inhibition counterscreen; max response, %; in the data active = max response mostly above about 13%, no sharp cut-off; inactive = mostly below about 14%; note: read at 38.3 µM for the half of the compounds with a filed dose; 0% is about no effect
LmPK inhibitor = qHTS Assay for Inhibitors of Leishmania Mexicana Pyruvate Kinase (LmPK); Q27686; purified LmPK, Kinase-Glo ATP luminescence, 1 h; Potency, µM (doses to about 57.5 µM), for inactives: at the top dose activity change, negative = inhibition, actives largely listed as inhibitors; 290,000 compounds, 0.37% hits; AID 1721, 2009; note: potency is the fitted concentration of half-maximal effect; % is set by controls: 0 for no effect and ±100 for the full control effect
Target sequence (Q27686 whole entry, looked up): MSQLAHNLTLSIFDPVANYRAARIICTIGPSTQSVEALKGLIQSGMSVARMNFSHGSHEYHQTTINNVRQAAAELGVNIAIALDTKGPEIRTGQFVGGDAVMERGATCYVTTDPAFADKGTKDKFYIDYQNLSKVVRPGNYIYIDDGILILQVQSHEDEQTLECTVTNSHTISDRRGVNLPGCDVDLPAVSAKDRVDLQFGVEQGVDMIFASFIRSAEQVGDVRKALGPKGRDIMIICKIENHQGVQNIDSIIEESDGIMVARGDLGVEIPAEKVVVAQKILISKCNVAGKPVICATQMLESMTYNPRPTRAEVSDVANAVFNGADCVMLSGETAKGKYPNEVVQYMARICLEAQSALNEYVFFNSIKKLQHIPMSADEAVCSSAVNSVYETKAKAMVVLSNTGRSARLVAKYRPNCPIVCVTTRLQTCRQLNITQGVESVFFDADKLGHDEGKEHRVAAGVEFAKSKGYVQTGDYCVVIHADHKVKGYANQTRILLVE
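Purified LmPK (0.1 nM) with 0.5 mM PEP and 0.1 mM ADP in imidazole buffer pH 7.2 with MgCl2/KCl, 1 h at room temperature. ATP formed was read by luciferase luminescence and normalized to no-enzyme and uninhibited controls.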
SARS PLpro yeast-2 = qHTS of Yeast-based Assay for SARS-CoV PLP: Hit Validation | shares compounds with SARS PLpro yeast-1 | calls only | 1,000 compounds, 19% hits | yeast expressing SARS-CoV PLpro, growth phenotype rescue; call rule not given here
An asterisk follows results filed as active; i = inactive; ? = inconclusive; · = not tested or not shown; + = active, no number; [ ] = dose if it differs, or a comment. Unless noted, calls come from the whole dose curve; as a rule, active = well fitted curve in the direction sought with a large enough effect; inconclusive = small, poorly fitted or top-dose-only effect, or another doubt; inactive = no such curve, though single readings can be large; an effect the other way counts as inactive or inconclusive.

SMILES	SARS PLpro yeast-1	Tb PYK inh	Shiga inhibitor	NS1 function inh	CHX counter	LmPK inhibitor	SARS PLpro yeast-2
CCNC(=S)NN(c1ccccc1)c1ccccc1	14µM*	-7%	9	2%	6	5%	+
Cc1cc(OCC(=O)NC(Cc2ccc(Cl)cc2)C(=O)O)c2c(C)cc(=O)oc2c1 (stereo unspecified)	9%	6%	-2	13%	1	-6%	·
Cc1cccc(C)c1OCc1cc(C(=O)N(C)Cc2nc3ccccc3[nH]2)no1	-4%	-2%	21	-37%	13	2%	·
Cc1nnc2c3ccccc3c(-c3ccc(O)cc3)nn12	?	-12%	-7	2%	-3	1%	i
Cc1cc(Cl)ccc1NC(=O)NC1CCN(S(=O)(=O)c2ccc(F)cc2)CC1	?	1%	2	9%	-5	3%	?
CCOC(=O)C1CCN(C(=O)COc2cccc(C)c2)CC1	3.5µM*	4%	-1	-3%	2	-9%	i
COc1ccccc1CCn1cnc(-c2ccc(Br)cc2)c1C(C)C	·	1%	·	·	·	·	·
COc1cc2ccccc2cc1C(=O)Nc1ccc(Cc2ccncc2)cc1	-38%	-18%	60	-101%	28	-4%	·
C[C@]12CCC(=O)C=C1CC[C@H]1C2CC[C@@]2(C)[C@@H]1CC[C@]2(C)O (stereo partly specified)	·	-5%	·	·	·	·	·
COc1cc(N/N=C/c2ccccc2O)ncn1	8.9µM*	-7%	33*	-5%	28*	-15%	?
CCOc1ccc(CNC(=O)c2ccc(NC(=O)c3nsc4ccccc34)cc2)cc1	·	5%	·	·	·	·	·
COc1ccc(-c2nc3c4ccccc4ccn3c2Cc2ccsc2)cc1OC	·	-1%	·	·	·	·	·
CNC(=O)Oc1cccc(-c2cn3cc(OC(=O)NC)ccc3n2)c1	11µM*	-8%	+	-38%	37*	-21%	+
Cc1ccc(OCCn2cnc3sc(C(N)=O)c(C)c3c2=O)cc1	0%	·	-3	·	10	-1%[11.5 µM]	·
CC1CCCCC1NC(=S)NC(=O)c1ccccc1Cl (stereo unspecified)	?	-6%	·	·	·	·	·
CN1CCOC(c2ccccc2)c2ccccc2C1 (stereo unspecified)	5µM*	-2%	-13	-2%	-2	-5%	i
CCCCC(=O)NNC(=S)NC(=O)CCC	16µM*	-24%	-2	-2%[9.22 µM]	13	0%	i
CC(=O)N=c1sc2ccccc2n1C	3%	-1%	-2	1%	13	-1%	·
C/C(=N\NC(=O)c1ccc(CSc2nncn2C)cc1)c1ccc2ccccc2c1	?	4%	3	-4%	-2	4%	i
CC(C)Oc1ccc(S(=O)(=O)N2CCOCC2)cc1NC(=O)CSc1nnc(C2CC2)n1C	·	3%	·	·	·	·	·
CCn1c(-c2c(Cl)c(C)nn2C)n[nH]c1=S	-17%	?	-7	19%	-4	-10%	·
CCn1c(SCC(=O)NCc2ccco2)nnc1C1CCCC1	-2%	3%	7	1%	-1	1%	·
N#C/C(=C(/O)COc1ccc(Cl)cc1)c1nc2ccccc2s1	1%	2%	-4	-2%	-1	-2%	·
